Sampled rows, rich in hits. Any-hit rate of the full collection: about 3.3%.
Tau fibril FP = qHTS for Inhibitors of Tau Fibril Formation, Fluorescence Polarization | Microtubule-associated protein tau (Homo sapiens), P10636 | K18 P301L tau heparin fibrillization, Alexa594 FP, 6 h | Potency, µM (doses to about 57.7 µM), hits mostly inhibitors | actives 0.39% (n = 280,000) | AID 1468, 2008; also: nearly all actives have a fitted effect of over 55% in size
Target sequence (P10636 561-689 P618L limits assumed): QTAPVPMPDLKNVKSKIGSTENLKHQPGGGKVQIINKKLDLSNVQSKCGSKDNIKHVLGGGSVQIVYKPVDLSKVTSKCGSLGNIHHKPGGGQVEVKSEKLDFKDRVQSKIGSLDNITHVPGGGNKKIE
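Compound effects on tau fibrillization are measured by Alexa 594 fluorescence polarization (ex 555, em 632 nm). K18 P301L tau is used at 15 uM with 0.24 uM labeled tracer, and 20 uM heparin induces aggregation over 6 hr at 37 C.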
Tau fluor counter = Counterscreen qHTS for Inhibitors of Tau Fibril Formation, Fluorescence Polarization; tau K18 P301L Alexa594 fluorescence, heparin fibrillization; Potency, µM (titrated, usually from 57.7 µM); actives 0.93% (n = 280,000); also: nearly all actives have a fitted effect of over 55% in size
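Human tau K18 P301L (15 uM unlabeled, 0.24 uM Alexa 594-labeled) in 100 mM sodium acetate pH 7 with 20 uM heparin, 6 hr at 37 C. ThT 30 uM added, 1 hr ambient; Alexa 594 FP and total fluorescence read at 555/632 nm.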
NPSR antagonist = qHTS Assay for Antagonists of the Neuropeptide S Receptor: cAMP Signal Transduction; Q6W5P4; CHO-NPSR cells, cAMP TR-FRET, antagonist mode; Potency, µM (highest dose often 38.3 µM), usual class: inhibitors; actives 1% (n = 220,000); AID 1461, 2008; also: nearly all actives have a fitted effect of over 50% in size
Target sequence (Q6W5P4 whole entry, looked up): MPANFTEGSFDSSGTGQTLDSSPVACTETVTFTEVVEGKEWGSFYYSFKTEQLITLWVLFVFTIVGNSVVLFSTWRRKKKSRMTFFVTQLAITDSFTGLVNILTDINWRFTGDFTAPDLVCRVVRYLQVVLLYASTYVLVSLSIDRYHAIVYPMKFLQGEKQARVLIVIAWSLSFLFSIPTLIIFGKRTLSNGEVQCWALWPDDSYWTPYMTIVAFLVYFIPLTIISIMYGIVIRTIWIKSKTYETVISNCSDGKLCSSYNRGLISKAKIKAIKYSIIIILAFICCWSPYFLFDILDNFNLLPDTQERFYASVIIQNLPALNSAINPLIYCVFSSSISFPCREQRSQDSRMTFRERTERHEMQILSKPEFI
Tau ThT inhib = qHTS for Inhibitors of Tau Fibril Formation, Thioflavin T Binding | Microtubule-associated protein tau (Homo sapiens), P10636 | recombinant tau K18 P301L (four-repeat tau fragment), heparin-induced fibrillization, ThT fluorescence | Potency, µM (series often up to 57.4 µM), hits mostly inhibitors | actives 2.1% (n = 270,000) | AID 1460, 2008; also: nearly all actives have a fitted effect of over 55% in size
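Heparin-induced fibrillization of the P301L-mutant K18 repeat-domain fragment of human tau was followed by ThT binding in quantitative high-throughput format.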
KinaseGlo FLuc = Counterscreen for Luciferase (Kinase-Glo TM) Inhibition; Potency, µM (highest dose often 38.3 µM), actives largely listed as inhibitors; AID 1379, 2008; Kinase-Glo luciferase, ATP luminescence, 8 min; actives 0.28% (n = 200,000); also: nearly all actives have a fitted effect of over 60% in size
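Recombinant Kinase-Glo luciferase, 10 uM ATP (linear range), luciferin; imidazole pH 7.2 / KCl / MgCl2 / Tween / BSA buffer; 8 min RT; luminescence.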
Hits are given with their value; i = inactive; ? = inconclusive; nt = no result given; [ ] = another dose, or the depositor's remark. Calls follow the shape of the dose curve; as a rule, active = well fitted curve in the direction sought with a large enough effect; inconclusive = small, poorly fitted or top-dose-only effect, or another doubt; inactive = no such curve, though single readings can be large; an effect the other way counts as inactive or inconclusive.

SMILES	Tau fibril FP	Tau fluor counter	NPSR antagonist	Tau ThT inhib	KinaseGlo FLuc
O=C(Nc1nnc(S(=O)(=O)N2CCCC2)s1)c1ccccc1Cl	i	?	nt	3.5µM	nt
Cc1nn(-c2ccccc2)c(N)c1N=O	i	i	i	i	nt
Cc1ccc(N=Nc2c(N)nn3c(C)cc(C)nc23)cc1	i	i	i	?	i
CSc1nc2cc(Oc3cccc(Cl)c3Cl)c(Cl)cc2[nH]1	12.6µM	?	12.6µM	?	nt
Cc1cc(C)c(C)c(S(=O)(=O)NC(C)C(=O)O)c1C (stereo unspecified)	i	i	i	i	nt
Cc1cccc(OCCn2nnc3sc4c(c3c2=O)CCCC4)c1	i	i	nt	?	nt
COc1cccc(CNc2ccc(F)c(Cl)c2)c1O	i	i	10µM	?	i
CCOc1cccc(Nc2nn(-c3ccc(OC(F)(F)F)cc3)nc2C(C)=O)c1	i	i	nt	i	nt
Cc1nc(CSc2nsc(/C=C/N(C)C)c2C#N)cs1	i	?	i	25.1µM	i
COc1cc(/C=C2\SC(N)=NC2=O)ccc1OCC(=O)Nc1ccc(C)cc1	?	i	i	?	i
Oc1ccc(Cl)cc1C1=Nc2ccccc2N=C(c2cccc(Br)c2)C1	i	i	nt	i	nt
COc1cc(CN(C(=O)c2ccccc2F)C2CCS(=O)(=O)C2)cc(OC)c1OC (stereo unspecified)	i	i	nt	i	nt
COc1ccc(-c2cc(=O)oc3c4c(ccc23)OCN(Cc2ccccc2)C4)cc1	i	i	nt	?	nt
CN(/N=C/c1ccc([N+](=O)[O-])o1)c1ccccc1	i	?	i	7.1µM	i
CCOc1ccc(NC(=O)c2c(NCc3cccnc3)sc3c2CCC(C)C3)cc1 (stereo unspecified)	i	?	nt	16µM	nt
O=C(Nc1cccc(NC(=O)c2cccs2)c1)c1ccc([N+](=O)[O-])o1	i	32µM[quencher]	i	nt	nt
O=c1c2c3c(sc2n(Cc2ccccc2F)c(=O)n1-c1ccc(Cl)cc1)CCCC3	i	i	nt	i	nt
Cc1ccc(/C=N/n2c(C)nc3ccccc3c2=O)o1	i	i	i	i	i
Cc1cc(C)cc(NC(=O)Nc2ccc(N3CCCCC3)cc2)c1	i	20µM[quencher]	?	?	nt
CC1=NOC(=O)/C1=C\c1ccc(-c2ccc(Br)cc2)o1	i	i	i	28µM	i
COc1cccc(Nc2nc3ccc(C)cc3nc2-n2nc(C)cc2C)c1	i	?	nt	i	nt
CC(=O)OC[C@@H]1O[C@@H](O/N=C2/C[C@@H](O)[C@@H](O)[C@@H]3[C@@H]4C(=O)N(C(C)(C)C)C(=O)[C@H]4CC[C@@H]23)[C@H](OC(C)=O)[C@H](OC(C)=O)[C@@H]1OC(C)=O	i[11.6 µM]	i[11.6 µM]	nt	i[11.5 µM]	nt
CCSCCOC(=O)C1=C(C)NC(=O)NC1c1ccccc1 (stereo unspecified)	i	i	i	i	i
CC(C)N=c1scc(-c2cccs2)n1/N=C/c1ccc(O)c(O)c1O	?	20µM[quencher]	?	16µM	i
Cc1ccc(N(NC(=O)C(O)(c2ccccc2)c2ccccc2)C(=O)CCl)cc1	i	i	2.5µM	i	i
SMILES	Tau fibril FP	Tau fluor counter	NPSR antagonist	Tau ThT inhib	KinaseGlo FLuc
CCOC(=O)c1nn(-c2ccccc2C)c(=O)c2c(N)scc12	18µM	i	i	16µM	i
O=C(O)c1cc(-c2ccc3cc4c(cc3c2)OCO4)nc2ccccc12	nt	nt	nt	nt	i[7.66 µM]
CCCC(CCC)C(=O)Nc1cccc(-c2nc3cccnc3s2)c1	i	i	nt	i	nt
COC1=CC(=O)C(O)=C/C1=C\C=C\c1ccccc1	16µM	?	nt	7.9µM	i
Nc1ccccc1Nc1cc(-c2ccccc2)nn1-c1cccc(Cl)c1	?	11.2µM[quencher]	i	?	i
CCN(CC)c1ccc(N=Cc2c(C)[nH]c3ccccc23)cc1	?	?	i	8.9µM	i
O=C(COC(=O)c1cccs1)c1ccc2c(c1)OCCO2	i	i	i	i	2.51µM
CCOc1cccc(C(=O)Nc2ccc(-c3nc4cc(C)cc(C)c4o3)cc2)c1	?	i	nt	i	nt
CCOc1ccccc1Nc1sc(C(=O)c2ccc(Cl)cc2)c(N)c1S(=O)(=O)c1ccccc1	i	i	nt	i	nt
O=C(N/N=C/c1ccc([N+](=O)[O-])o1)C(O)c1ccccc1 (stereo unspecified)	i	i	i	nt	nt
CN/N=C(\Cc1nc2ccccc2[nH]1)c1ccc([N+](=O)[O-])cc1	i	?	i	13µM	i
COc1ccc(NC(=O)c2c(NCc3cccs3)sc3c2CCCCC3)c(OC)c1	?	?	nt	25.1µM	nt
COc1ccc2c(c1)C(=O)/C(=C/C=C/c1ccccc1)CC2	i	i	?	i	i
COc1cccc(CN(C)c2nc(-c3cccs3)nc3ccccc23)c1	?	i	i	?	i
O=C(Nc1ccc(OCC(F)(F)C(F)F)cc1)c1ccncc1	i	i	i	i	i
COc1ccc(-c2nc(NC(=O)c3ccc(OCC(=O)Nc4ccc(F)cc4)c(OC)c3)sc2C)cc1	i	i	10µM	i	i
Cc1cc(N(CCO)CCO)ccc1N=Nc1cc(F)ccc1F	i	?	i	10µM	i
Cc1ccc(/C=C/C(=O)c2ccc(O)cc2)cc1	i	i	i	?	nt
COc1ccc2c(c1)O[C@@H](c1cccc(C(F)(F)F)c1)[C@H](OC(=O)NCc1ccc3c(c1)OCO3)C2=O	i	i	nt	i	i
C=CC[n+]1c(-c2ccc(OCC)cc2)csc1NNC(=O)Nc1ccccc1	i	?	?	13µM	i
CC1=C(C(N)=O)C(c2cccc(Br)c2)n2nc(SCc3ccccc3Cl)nc2N1 (stereo unspecified)	?	i	nt	i	nt
CCCN1C(=O)/C(=C/c2nc3ccccc3c(=O)[nH]2)c2cc(C)ccc21	i	20µM[quencher]	i	14µM	nt
CCCCS(=O)(=O)/C=C\C=C/S(=O)(=O)CCCC	?	i	5.01µM	?	i
CC1(C)CC(=O)c2cc(-c3nc(-c4ccc(F)cc4)cs3)c(=O)[nH]c2C1	i	i	nt	i	nt
CC1=NN(c2ccccc2)C(=O)/C1=C\C=C\c1ccccc1	?	?	i	28µM	nt
CCN(CC)c1ccc(/C=N/Nc2ccccc2)c(O)c1	?	?	i	25µM	i

Bioassay records as filed in PubChem BioAssay.
